Measurements from PubChem BioAssay AID2061166 (Soto Lab, Mitchell Center for Alzheimers Disease and …, 2025).
Unmarked numbers belong to inactive results. Active and inactive are the calls of the source.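 Rule for the calls: active = mean tau seeding fluorescence area under 1% of vehicle, meaning inhibition above a set limit; inactive = the rest.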

These compounds were tested against Microtubule-associated protein tau (Homo sapiens) (UniProt P10636) (assay: blockers of AD brain-seeded tau fibril growth – biochemical, seed amplification, ThT fluorescence, primary screen (AID 2061166)). Conditions: Recombinant tau seeded by AD brain, ThT fluorescence AUC; at 100 µM; stronger effect = higher value.
Microtubule-associated protein tau (Homo sapiens), sequence (P10636 whole entry, looked up): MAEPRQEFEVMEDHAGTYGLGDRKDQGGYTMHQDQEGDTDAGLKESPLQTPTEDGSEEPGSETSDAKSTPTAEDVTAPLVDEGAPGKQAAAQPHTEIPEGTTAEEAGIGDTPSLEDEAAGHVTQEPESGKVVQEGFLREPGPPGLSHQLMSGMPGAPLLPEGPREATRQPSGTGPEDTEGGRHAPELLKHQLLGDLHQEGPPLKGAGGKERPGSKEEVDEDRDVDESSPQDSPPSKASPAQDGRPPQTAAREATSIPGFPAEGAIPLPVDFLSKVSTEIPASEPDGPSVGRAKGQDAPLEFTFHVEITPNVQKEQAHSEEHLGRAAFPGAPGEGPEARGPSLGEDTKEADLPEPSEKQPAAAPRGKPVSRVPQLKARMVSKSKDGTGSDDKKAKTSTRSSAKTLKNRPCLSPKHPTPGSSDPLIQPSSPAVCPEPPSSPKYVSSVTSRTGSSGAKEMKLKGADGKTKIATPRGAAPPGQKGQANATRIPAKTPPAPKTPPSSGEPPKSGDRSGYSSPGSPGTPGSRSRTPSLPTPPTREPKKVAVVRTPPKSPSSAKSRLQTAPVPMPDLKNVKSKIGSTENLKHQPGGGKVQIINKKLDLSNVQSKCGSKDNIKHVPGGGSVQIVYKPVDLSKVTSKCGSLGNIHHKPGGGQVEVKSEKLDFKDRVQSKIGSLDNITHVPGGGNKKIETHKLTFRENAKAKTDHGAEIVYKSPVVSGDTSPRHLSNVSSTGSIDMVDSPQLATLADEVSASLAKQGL

SMILES | inhibition
CN(C)CCc1c[nH]c2ccc(Cn3cncn3)cc12 | -4.86%
CN(C)CCC=C1c2ccccc2CCc2ccccc21 | 13.9%
CNS(=O)(=O)CCc1ccc2[nH]cc(C3CCN(C)CC3)c2c1 | -30.8%
CC12CC3CC(C)(C1)CC(N)(C3)C2 | 10.2%
O=C1CSC(=S)N1 | -4.3%
Cc1ncc(CO)c(CO)c1O (tested in a mixture with another compound) | 21.6%
O=C(c1cc(O)c(O)c(O)c1)c1ccc(O)c(O)c1O | 97.9%
O=c1c(-c2ccc(O)cc2)coc2cc(O)cc(O)c12 | -59.4%
O=C(OC1CN2CCC1CC2)N1CCc2ccccc2C1c1ccccc1 (stereo not drawn) | -37.8%
COc1ccc(C2CNC(=O)C2)cc1OC1CCCC1 (stereo not drawn) | 16.3%
O=C(C=Cc1ccc(O)c(O)c1)OC(Cc1ccc(O)c(O)c1)C(=O)O (stereo not drawn) | 95%
CO/N=C(\C(=O)NC1C(=O)N2C(C(=O)[O-])=C(C[N+]3(C)CCCC3)CSC12)c1csc(N)n1 (stereo not drawn) | 53.1%
CN(C)c1ccc2nc3ccc(=[N+](C)C)cc-3sc2c1 | 100% (active)
COC1CC2CCC(C)C(O)(O2)C(=O)C(=O)N2CCCCC2C(=O)OC(C(C)CC2CCC(OCCO)C(OC)C2)CC(=O)C(C)/C=C(\C)C(O)C(OC)C(=O)C(C)CC(C)/C=C/C=C/C=C/1C (stereo not drawn) | 19.2%
CC1OC(OCC2OC(Oc3c(-c4ccc(O)c(O)c4)oc4cc(O)cc(O)c4c3=O)C(O)C(O)C2O)C(O)C(O)C1O (stereo not drawn) | 28.7%
Oc1ccc(/C=C/c2cc(O)cc(O)c2)cc1 | 16.9%
CC1CCC2(C(=O)O)CCC3(C)C(=CCC4C5(C)CC(O)C(O)C(C)(CO)C5C(O)CC43C)C2C1C (stereo not drawn) | 31%

SMILES | inhibition
O=S(=O)(O)c1cc(S(=O)(=O)O)c2c(N=Nc3ccccc3)c(O)ccc2c1 | 39%
O=c1c(O)c(-c2cc(O)c(O)c(O)c2)oc2cc(O)cc(O)c12 | 95.3%
C#Cc1cccc(Nc2ncnc3cc(OCCOC)c(OCCOC)cc23)c1 | -11.4%
CC(OC1OCCN(Cc2n[nH]c(=O)[nH]2)C1c1ccc(F)cc1)c1cc(C(F)(F)F)cc(C(F)(F)F)c1 (stereo not drawn) | 60.4%
NC(=O)OCC(COC(N)=O)c1ccccc1 | -8.84%
O=C(CCCN1CCC(O)(c2ccc(Cl)cc2)CC1)c1ccc(F)cc1 | -16.8%
CC(C)(C)c1cc(C(C)(C)C)c(NC(=O)c2c[nH]c3ccccc3c2=O)cc1O | -88.7%
Cc1ccc(Nc2nccc(N(C)c3ccc4c(C)n(C)nc4c3)n2)cc1S(N)(=O)=O | -1.27%
CC(=O)NC(CS)C(=O)O (stereo not drawn) | 5.01%
NC(=O)NO | -49.7%
Nc1c(N=Nc2ccc(-c3ccc(N=Nc4cc(S(=O)(=O)O)c5ccccc5c4N)cc3)cc2)cc(S(=O)(=O)O)c2ccccc12 | 100% (active)
Nc1ccc(S(=O)(=O)c2ccc(N)cc2)cc1 | 26.5%
Cn1cnc2c(F)c(Nc3ccc(Br)cc3Cl)c(C(=O)NOCCO)cc21 | -4.66%
CC1=NN(c2ccccc2)C(=O)C1 | 48.4%
COC(=O)/C=C/C(=O)OC | 3.37%
NC(=O)c1cn(Cc2c(F)cccc2F)nn1 | -11.5%
